This is a sample that favours compounds with a hit; in the whole collection about 21% have one here.
Cycloheximide cs: counter-screen for Shiga toxin inhibitors: cycloheximide protein synthesis inhibition; cell reporter, cycloheximide protein synthesis inhibition counterscreen; 300,000 tested, 12% active; max response, %; in the data active = max response mostly above about 13%, no sharp cut-off; inactive = mostly below about 14%; also: read at 38.3 µM for the half of the compounds with a filed dose; 0% is about no effect
Pf growth 96h: P. falciparum growth inhibition at 96 hour, primary screen for plastid delayed-death inhibitors; P. falciparum luciferase reporter growth, 96 h; Potency, µM (doses to about 28.7 µM), inactives show at the top dose activity change, negative = inhibition, most hits filed as inhibitors; 320,000 tested, 6.9% active; also: potency is read from the fitted curve at half-maximal effect; % is scaled to controls: 0 for no effect and ±100 for the full control effect
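Readout is luminescence from an integrated firefly luciferase in P. falciparum. Red cells, 2% hematocrit and 0.05% parasitemia final, were cultured with compound through two parasite generations (96 hours) at 37 C, 5% CO2.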
Pf growth 48h: P. falciparum growth inhibition at 48 hours (one generation); P. falciparum luciferase growth in erythrocytes, 48 h; Potency, µM (titrated, usually from 28.7 µM), for the others: at the highest dose activity change, negative = inhibition, usual class: inhibitors; 310,000 tested, 5.9% active; also: potency is read from the fitted curve at half-maximal effect; % is scaled to controls: 0 for no effect and ±100 for the full control effect
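Erythrocytes infected with P. falciparum carrying an integrated firefly luciferase reporter (2% hematocrit, 0.1% parasitemia final) were exposed to compounds in RPMI 1640 with 0.5% Albumax at 37 C, 5% CO2. Growth inhibition was scored as reduced luminescence.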
Shiga toxin inh: Shiga toxin inhibition | Vero cells, Shiga toxin protein synthesis inhibition reporter | inhibition, % at 38.7 µM | 290,000 tested, 9.2% active | AID 2315; in the data active = inhibition mostly above about 28%, no sharp cut-off; inactive = mostly below about 43%; also: 0% is about no effect
HCV inh: inhibitors of hepatitis C virus infection; Huh7.5.1 HCVcc-Cre infection, luciferase reporter, 44 h; Potency, µM (doses to about 41.8 µM), without a hit: top-dose activity change, negative = inhibition, hits mostly inhibitors; 340,000 tested, 3.4% active; also: potency is read from the fitted curve at half-maximal effect; % is scaled to controls: 0 for no effect and ±100 for the full control effect
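Reporter virus HCVcc-Cre (~0.5 moi) infects cells exposed to compound; seeding density 1,000 cells/well with 4 h settling beforehand. Luminescence, 15 sec read, taken 44 h post-infection following a 15 min RT substrate incubation.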
AMA1-RON2 inh: disrupts binding of P. falciparum AMA1 to RON2 | 360,000 tested, 0.2% active | Potency, µM (series often up to 58.2 µM), inactives show at the top dose activity change, negative = inhibition, most hits filed as inhibitors | AlphaScreen AMA1-biotinylated RON2 peptide binding | AID 720542;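 also: potency is read from the fitted curve at half-maximal effect; 0% = vehicle wells and -100% = peptide control; nearly all actives have a fitted effect of over 45% in size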
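AMA1 (3D7) with his tag at 25 nM final met compounds first, then biotinylated RON2 peptide at 25 nM; detection used donor plus acceptor beads, 10 µg/mL apiece, read by AlphaScreen after 30 min at room temperature.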
* hit, by the source's call; i = inactive; ? = inconclusive; . = not tested or not shown; + = active, no number; [ ] = another dose, or the depositor's remark. Unless noted, calls follow the shape of the dose curve; as a rule, active = well fitted curve in the direction sought with a large enough effect; inconclusive = small, poorly fitted or top-dose-only effect, or another doubt; inactive = no such curve, though single readings can be large; an effect the other way counts as inactive or inconclusive.

SMILES	Cycloheximide cs	Pf growth 96h	Pf growth 48h	Shiga toxin inh	HCV inh	AMA1-RON2 inh
COc1ccc(C(=O)Nc2nc3ccccc3s2)c(OC)c1	-7	13µM*	?	-20	-8%	-1%
O=C(Nc1cc(Cl)ccc1Cl)Nn1cnnc1	-3	?	26%	-11	4%	-8%
CCOC(=O)C1=C(C)NC(C)=C(C(=O)OCC)C1C(=O)OCC(=O)NCCc1ccc(S(N)(=O)=O)cc1	.	?	?	.	-2%	11%
CN(C(=O)COC(=O)c1cncc(Br)c1)C1CCCCC1	.	.	.	.	16%	1%
Cc1cc(C(=O)COC(=O)c2ccc(O)cc2)c(C)n1Cc1ccco1	67*	77%	143%	66*	6%	-9%
Cc1cc(C(=O)N/N=C/c2cccc([N+](=O)[O-])c2O)n[nH]1	18*	3%	-9%	20	11%	-34%
CN(C=O)c1ccc(CSc2ccccc2)cc1	.	.	.	.	3%	-21%
O=S(=O)(NCc1ccco1)c1ccc2c(c1)Cc1ccccc1-2	48*	63%	?	41*	-71%	-7%
O=C(Nc1ccccc1Cl)Nc1cccnc1Cl	15	?	14%	25	?	-13%
O=C(NC(=S)Nc1ccc(N2CCOCC2)cc1)c1ccco1	32*	44%	132%	43*	18%	-9%
Cc1ccccc1/C=N/Nc1ncnc2nc[nH]c12	21*	8%	-15%	72*	-1%	6%
Oc1ccc(Cl)cc1C=NCCc1ccccc1	15*	51%	20%	57*	8%	49%
O=C(O)CSc1c2c(nc3cc(C(=O)N4CCOCC4)ccc13)CCCC2	-2	-7%	17%	-6	13%	-10%
CN1CCc2c(sc3c2C(=O)NC(c2cccc(OC(=O)c4cccs4)c2)N3)C1 (stereo not drawn)	45*	?	116%	70*	3%	21%
CCN(CC(=O)Nc1cc(Cl)cc(Cl)c1)CC(=O)NC1CCS(=O)(=O)C1 (stereo not drawn)	.	.	.	.	-19%	-6%
NC(=O)c1nsc(C(=O)N(c2ccccc2F)C(C(=O)NCc2ccc(F)cc2)c2ccc(O)cc2)c1N (stereo not drawn)	-2	-20%	?	-5	3.5µM*	-5%
C#CCOCCOCCOCCNc1nc(N2CCN(C(=O)[C@H](CCCCN)n3cc(CN)nn3)CC2)nc(N2CCN(C(=O)[C@H](CC(N)=O)n3cc(C(N)[C@H](C)CC)nn3)CC2)n1 (stereo partly drawn)	.	.	.	.	-3%	4%
CC(C)NC(=O)C1(C)CCCN1Cc1ccccc1C#N (stereo not drawn)	.	.	.	.	.	-2%
CC(=O)Nc1ccc(-c2csc(Nc3cc(C)ccn3)n2)cc1	49*	-28%	227%	78*	?	-3%
CCOC(=O)C1CCN(c2c(Nc3ccc(C)c(C)c3)c(=O)c2=O)CC1	-2	?	?	-3	-7%	7%
O=C(OCc1cn(-c2ccc(Cl)cc2)nn1)c1ccccc1	1	63%	6%	18	-12%	4%
O=C1NCC2=C1C(c1ccc(Br)cc1)Nc1ccccc1N2 (stereo not drawn)	22*	-3%	20%	77*	14%	13%
CSCCC(C)N1CCC(Oc2ccc(C(=O)NCc3ccccn3)cc2)CC1 (stereo not drawn)	.	.	.	.	.	54%
CC(=O)Nc1ccc(S(=O)(=O)N2CCCN(c3nc(C)cc(C)c3C#N)CC2)cc1	-2	-10%	2%	-3	-3%	9%
CCCCN(C)C(=O)C1CCN(Cc2ccc(OCc3ccccc3)cc2)CC1	13	-10%	?	+	?	-10%
SMILES	Cycloheximide cs	Pf growth 96h	Pf growth 48h	Shiga toxin inh	HCV inh	AMA1-RON2 inh
CC(=O)N/N=C\c1cccc(OC/C=C/c2ccccc2)c1	59*	-13%	194%	159*	-17%	-5%
CC(=O)N1CCN(c2ccc(Nc3ncnc4c3oc3ccccc34)cc2)CC1	43*	?	-21%	128	?	-20%
O=C(c1ccc(=O)[nH]n1)N1CCN(S(=O)(=O)c2ccc(C(F)(F)F)cc2)CC1	.	?	?	.	5%	3%
CCOc1cc(/C=N/O)ccc1OCc1ccc(C)cc1	27*	-19%	53%	+	?	-6%
Cc1nc2ccc(NC(=O)c3cc(S(=O)(=O)N(C)c4ccccc4)ccc3Cl)cc2s1	-5	0.37µM*	1.3µM*	-2	?	20%
CCc1nc(C)ccc1OC(=O)C12CC3CC(CC(C3)C1)C2	-2	0.59µM*	-12%	2	0%	-27%
CCOc1ccc(CNC(=O)CCCc2cn(C)c3ccccc23)cc1	-3	4%	3.7µM*	6	-13%	-25%
CCc1noc(C)c1C(=O)OCC(=O)NC(=O)c1ccccc1	11	-15%	-2%	24	16%	-12%
O=C(NCCC(=O)N1CCCCC1)c1ccc(Br)cc1	56*	75%	76%	88*	16%	-4%
CN(C)CCCN(C(=O)CCSc1ccccc1)c1nc2cc3c(cc2s1)OCO3	3	57%	?	-4	?	-14%
O=C(Nc1ccc2oc(-c3ccccc3)nc2c1)c1ccco1	94*	?	68%	78*	?	2%
CC(C)(C)c1ccc(C(=O)NC(=S)N2CCOCC2)cc1	46*	2.6µM*	-80%	92*	11%	123%
O=C(Nc1ccc2c(c1)CCCN2C(=O)c1cccs1)c1ccccc1	36*	-24%	-8%	36*	32µM*	0%
CCCCCn1c(Sc2ccccc2)nc2c1c(=O)[nH]c(=O)n2C	1	0%	-6%	-3	-6%	5%
COc1ccccc1C(=O)NNC(=O)c1ccccc1F	47*	-7%	192%	58*	2%	44%
COc1ccc(OCC(O)COc2ccc(OC)cc2)cc1	1	10%	7%	-8	-18%	-2%
CCCC/C=C/C(NC(=O)CCc1ccccc1)c1ccccc1 (stereo not drawn)	-1	8.3µM*	?	-13	-1%[8.37 µM]	23%
CC(=O)N1CCc2cc(S(=O)(=O)N3CCCCCC3)ccc21	-1	?	-8%	-12	0%	2%
Cc1cnc(C(=O)Nc2nnc(SCc3c(Cl)cccc3Cl)s2)cn1	-2	2.9µM*	2.6µM*	11	?	-10%
COC(=O)[C@@]1(Cc2ccc(OC)cc2)[C@H]2c3cc(C(=O)N4CCCC4)n(Cc4ccc(C)c(F)c4F)c3C[C@H]2CN1C(=O)c1ccccc1	.	.	.	.	.	-16%
CCC(=O)Nc1ccc(S(=O)(=O)NCc2ccco2)cc1	-7	?	.	-9	-2%	2%
O=C(CS(=O)(=O)c1ccccc1)Nc1ccc(N2CCOCC2)cc1	-2	31%	20%	-2	17%	-7%
